# Laboratory results: PubChem BioAssay AID1259343 (VanderVen Lab, College of Veterinary Medicine, Cornell …, 2017)
# About 2,900 (47%) of roughly 6,200 compounds were called active. So high a share suggests a set chosen from earlier hits. This is one part of the list. A number with no mark means an inactive call. Cut-off read from the data, not from the text of the source: active = inhibition above about 50%; inactive = the rest.
# Assay: Mycobacterium tuberculosis growth inhibition, primary screen (AID 1259343)
# Details: inhibition: at 10 µM, active compounds read high; outcome: 10 uM
row,Structure (SMILES),inhibition
1,Cc1cc(Br)ccc1NCc1ccc(C#N)cc1,35.3%
2,CC(NCc1cn[nH]c1-c1ccc(-c2ccccc2)cc1)c1ccc(F)cc1 (stereo not drawn),83.9% (active)
3,CNC(=O)Cc1noc(-c2cc3c(s2)CCCCCC3)n1,43.5%
4,Cc1ccc(-c2n[nH]c(=S)n2N=Cc2ccccc2)cc1,55.7% (active)
5,CCCCN1CCC(COC(=O)c2cc(Cl)c(N)c3c2OCCO3)CC1,98.9% (active)
6,Cc1nc(CNS(=O)(=O)c2c(C)c(C)c(C)c(C)c2C)cs1,6.48%
7,CC(Oc1ccc(C(N)=O)cc1)C(=O)c1ccc(Br)cc1 (stereo not drawn),71.9% (active)
8,Cc1ccc(Nc2nc(C)c([N+](=O)[O-])c(N3CCOCC3)n2)c(C)c1,2.59%
9,COc1ccc(CNC(=O)c2ccc(Br)cn2)cc1,14.4%
10,CC1(C)C2CCC1(C)C(NS(=O)(=O)Cc1ccccc1)C2 (stereo not drawn),7.59%
11,CC(c1ccco1)N(C)C(=O)NCCc1cc(F)ccc1F (stereo not drawn),21.2%
12,O=C(NN=Cc1ccccc1O)c1cc(C23CC4CC(CC(C4)C2)C3)[nH]n1,28.4%
13,COc1cc(Oc2ccccc2)ccc1N,23.5%
14,Clc1cccc(Cl)c1OCCOc1cccc2cccnc12,94.7% (active)
15,Fc1ccccc1OCC1CCCN(Cc2nc(-c3cccs3)no2)C1 (stereo not drawn),47%
16,COC(=O)c1ccc(N2CN=C(c3ccc(C)cc3)NC2=S)cc1,87.5% (active)
17,N#CC1CCN(C(=O)Nc2ccc(OCC3CCCCC3)cc2)CC1,40%
18,Cn1cnnc1SCC(=O)Nc1ccc2oc3ccccc3c2c1,76.7% (active)
19,Brc1ccc2nc(CSc3nc4ccccc4s3)cn2c1,inactive
20,COc1cccc(C(C)N(C)Cc2nc(Cc3cccc(F)c3)no2)c1 (stereo not drawn),65.5% (active)
21,O=c1c(NCCc2ccccc2)nccn1-c1ccccc1,23.1%
22,O=C(CCl)N1CCN(c2ncc(C(F)(F)F)cc2Cl)CC1,67.7% (active)
23,CC(=NNc1nc2ccccc2[nH]1)c1ccc(C)o1,84.2% (active)
24,CCCCC(CC)CN1CNC(=S)NC1 (stereo not drawn),48.2%
25,FC(F)Oc1ccc(NC(=S)Nc2cccnc2)cc1Cl,92.8% (active)
26,CN(C(=O)CSc1nc2sc3c(c2c(=O)[nH]1)CCCC3)C1CCCCC1,93.2% (active)

row,Structure (SMILES),inhibition
1,Cn1cnc([N+](=O)[O-])c1Sc1ncnc2nc[nH]c12,56.7% (active)
2,O=C(NCC(F)(F)F)c1cc(-c2ccc(Cl)cc2)n[nH]1,72.2% (active)
3,N#CC(C(=O)CC1CCCC1)c1nc(N)nc(Nc2ccccc2)n1 (stereo not drawn),1.29%
4,O=C1CCCC2=C1C(c1cccs1)n1ncnc1N2 (stereo not drawn),-18.9%
5,c1ccc(-c2nc3c(c(N4CCN(Cc5cccc6cccnc56)CC4)n2)CCC3)cc1,31.1%
6,CC(=O)c1cc(CN2CCC(C(=O)Nc3ccc(Oc4ccccc4)nc3)CC2)cs1,63.2% (active)
7,FC(F)(F)c1cccc(-c2nnn(Cc3ncc(-c4ccccc4)o3)n2)c1,58.2% (active)
8,CC(=O)c1ccc(-c2ccc(Br)s2)cc1,37%
9,COc1ccc(-c2nc(CNc3ccc(C)c(F)c3)no2)cc1,91.5% (active)
10,Clc1ccc(OCCOC2OCCOC2OCCOc2ccc(Cl)cc2)cc1 (stereo not drawn),76.8% (active)
11,Fc1ccccc1-c1nnc(SCc2ccccc2Br)o1,1.69%
12,O=C(Nc1nnc(-c2ccc(Cl)cc2)o1)c1ccncc1,21.6%
13,Nc1nc(-c2cccs2)cs1,76% (active)
14,COCCN=c1scc(-c2ccc(OC(F)F)cc2)n1N=CC1CC2C=CC1C2 (stereo not drawn),101% (active)
15,Cc1ccc(-c2nnn(Cc3cc(C)on3)n2)cc1,57.2% (active)
16,O=S(=O)(CCN1CCc2ccccc2C1)Oc1ccc(Br)cc1,98.6% (active)
17,Fc1cccc2sc(Nc3nnc(-c4cccs4)o3)nc12,101% (active)
18,Cc1nnc(NC(=O)C(C)SC(F)(F)F)s1 (stereo not drawn),91.5% (active)
19,Cc1cc(OCC2CN(C(=O)c3ccc(C#N)cc3F)CCO2)ccc1Cl (stereo not drawn),5.04%
20,Nc1nc(-c2ccc(Oc3ccccc3)cc2)cs1,17.5%
21,CC(Sc1ncnc2c1nnn2-c1ccc(F)cc1)c1ccccc1 (stereo not drawn),82.1% (active)
22,COc1cncc(-c2ccc(NC(C)=O)cc2)c1,85% (active)
23,CN(Cc1nc(Cc2ccccc2Cl)no1)C1CCCCC1,65.6% (active)
24,CCN(CC1COc2ccccc2O1)C(=O)NCc1sccc1C (stereo not drawn),-23.5%
25,OCC(O)Cn1c2ccc(Br)cc2c2cc(Br)cc(Br)c21 (stereo not drawn),17.8%
26,COc1ccc(N2C(=O)C3N=NN(Cc4cc(C)ccc4C)C3C2=O)cc1Cl (stereo not drawn),-29.4%

row,Structure (SMILES),inhibition
1,CCCc1cc(=O)[nH]c(-n2nc(C)cc2NC(C)=O)n1,99.8% (active)
2,COc1ccc(OC)c2c1CN(C1CCCc3ccccc31)CC2O (stereo not drawn),95.8% (active)
3,COc1ccccc1N(C)CC(=O)NC12CC3CC(CC(C3)C1)C2,9.54%
4,O=C(Nc1ccc2c(c1)CCC2)C1CCN(C(=O)OCC(F)(F)F)CC1,49.5%
5,Clc1ccc(-c2nn3c4cc(N5CCNCC5)ccc4nc3c3ccccc23)cc1,92.9% (active)
6,S=c1sc2c(Cl)ncnc2n1-c1ccccc1,60.9% (active)
7,CC(NC(=O)COC(=O)c1ccccc1O)c1cccs1 (stereo not drawn),88.8% (active)
8,Ic1cccc(-c2nnc(-c3ccccc3)o2)c1,103% (active)
9,CCOC(=O)CCCNC(=O)CSc1n[nH]c(-c2ccc(Br)cc2)n1,74.5% (active)
10,CN(c1ccccc1)c1nc2ccsc2c(=O)s1,58.2% (active)
11,CSc1nc2ccc(N=Cc3ccc4ncccc4c3)cc2s1,-22.5%
12,CCc1cc(=O)[nH]c(-n2nc(C)cc2NC(=O)C(c2ccccc2)c2ccccc2)n1,100% (active)
13,COC(=O)c1sc(NC(=O)CCCl)c(C(=O)OC)c1C,101% (active)
14,COc1ccc(C=C2CC3C4CC=C5CC(O)CCC5(C)C4CCC3(C)C2O)cc1 (stereo not drawn),-0.03%
15,CCOC(=O)c1cc([N+](=O)[O-])nn1Cc1ccc(Cl)c(Cl)c1,19.4%
16,O=C(NC(=S)Nc1cccc(C(F)(F)F)c1)c1ccc(Br)o1,-5.04%
17,CC(Cc1cccnc1)NCc1nc(Cc2ccccc2F)no1 (stereo not drawn),33.9%
18,O=C1C=C2C(=CCOC2O)O1 (stereo not drawn),98.2% (active)
19,CN(Cc1nc(-c2ccc(C(F)(F)F)cc2)no1)CC(O)c1ccccc1 (stereo not drawn),84.5% (active)
20,Clc1ccc(C2CC(c3ccc(Cl)cc3)n3nnnc3N2)cc1 (stereo not drawn),66.5% (active)
21,CC(OC(=O)c1cc(Cl)c(O)c(Cl)c1)c1ccc(F)cc1 (stereo not drawn),45.8%
22,NC(=O)c1cccc(COc2cc(Cl)cc(Cl)c2)c1,49.7%
23,O=C(Nc1ccc(Oc2ccccc2F)cc1)C1CCN(CCCn2cccn2)CC1,86.6% (active)
24,O=C(C1CCCC1)N1CCN(c2nc(-c3ccccc3Cl)nc3cc(Cl)ccc23)CC1,24.6%
25,Cc1cc(S(=O)(=O)Nc2ccc(F)c(Cl)c2)c(C)s1,30.5%
26,COC(=O)C1CCN(C(=O)COc2ccc(OCc3ccccc3)cc2)CC1,81.6% (active)

row,Structure (SMILES),inhibition
1,Cc1ccc(-c2noc(CC#N)n2)cc1,77.1% (active)
2,CCCc1cc(=O)[nH]c(-n2nc(C)cc2NC(=O)c2cc(OC)c(OC)c(OC)c2)n1,100% (active)
3,CCOC(=O)c1ccc(N=Cc2c(O)c([N+](=O)[O-])cc3oc4c(c23)CCCC4)cc1,97.7% (active)
4,O=C(NCc1ccc(F)cc1)c1c(O)nc2sccn2c1=O,59.5% (active)
5,O=C(O)C1CCN(c2ncnc3cc(-c4ccc(F)cc4)sc23)CC1,14.5%
6,N#CC(=C(O)CC12CC3CC(CC(C3)C1)C2)c1nc2ccccc2s1,21.6%
7,CC(C)c1ccccc1OCCOc1cccc2cccnc12,61.7% (active)
8,CCCc1cc(=O)[nH]c(-n2nc(C)cc2NC(=O)CCc2ccc(OC)cc2)n1,101% (active)
9,CCN1CCN(Cc2ccc(-c3cc4c(N[C@H](C)c5ccccc5)ncnc4[nH]3)cc2)CC1,16.6%
10,Clc1ccccc1CSc1nnc(-c2ccc[nH]2)o1,-6.43%
11,COc1ccccc1Nc1ncc([N+](=O)[O-])cc1[N+](=O)[O-],101% (active)
12,CC(=O)Nc1nc(COc2ccc(Cl)cc2Br)cs1,41.2%
13,O=c1[nH]c(CN2CCCC2c2cccs2)nc2scc(-c3ccco3)c12 (stereo not drawn),85% (active)
14,COc1ccccc1-c1noc(CSc2nnc(-c3ccc4c(c3)OCO4)o2)n1,99% (active)
15,CN(Cc1ccccc1)Cc1cc(C(=O)NCc2cccc(F)c2F)no1,38.5%
16,CCc1nc(Nc2cccc(C(F)(F)F)c2)c2ccc(Cl)cc2n1,88.9% (active)
17,CCc1ccc(CNC(=O)c2cncc(Br)c2)s1,83.2% (active)
18,Cc1ccc(NC2CCCN(C(=O)C3CCCCC3)C2)cc1C (stereo not drawn),49%
19,O=C(C=Cc1ccco1)NCc1ccc(F)cc1,72.3% (active)
20,CN(C)c1c(Cl)cccc1NC(=O)c1cc(C2CC2)[nH]n1,19.5%
21,O=c1[nH]c2c(Br)c(Br)c(Cl)cc2o1,inactive
22,O=C(Nc1ccc(SC2CCCC2)cc1)c1ccc(=O)[nH]c1,53.3% (active)
23,O=S(=O)(c1ccc(Cl)s1)N1CCN(c2ccnc3cc(Cl)ccc23)CC1,9.81%
24,CSc1ccc(-c2nc(CN3CCN(c4cnccn4)CC3)c(C)o2)cc1,inactive
25,O=S(=O)(/C=C/c1ccccc1)Nc1ccccc1C(F)(F)F,78.4% (active)
